# Measured values reported in PubChem BioAssay (NCI).
# About 79,000 compounds went through this panel and 15% of them were active in at least one assay; those are over-represented in the sample as a whole. Unmarked numbers belong to inactive results. Activity calls are given as the source filed them. No stated cut-off is given here; in the data, active means growth inhibition above about 70%; inactive means the rest.
# Columns and labels:
# [1] = NCI Yeast Anticancer Drug Screen. Data for the rad52 strain (AID 147);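 further: 0% = growth of vehicle-treated control cultures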; conditions: S. cerevisiae rad52 mutant growth inhibition, active compounds read high
# Outline: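 Here a repair-compromised yeast strain receives each compound; its growth is then quantified and normalised to vehicle-only controls.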
# [2] = NCI Yeast Anticancer Drug Screen. Data for the wt1 strain (AID 149);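 further: 0% = growth of vehicle-treated wt1 cultures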; conditions: S. cerevisiae wt1 strain (SPY 50644) growth inhibition, active compounds read high
# Outline: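 Compounds are added to wt1 yeast cultures. Growth is then measured. Inhibition is expressed relative to vehicle-treated controls.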
# [3] = NCI Yeast Anticancer Drug Screen. Data for the rad50EPP+ strain (AID 151);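 further: 0% = growth of vehicle-treated control cultures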; conditions: S. cerevisiae rad50 mutant strain, active compounds read high
# Outline: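 Read-out is yeast growth inhibition relative to vehicle; cells used were the rad50EPP+ strain.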
# [4] = NCI Yeast Anticancer Drug Screen. Data for the mgt1 strain (AID 153); conditions: S. cerevisiae mgt1 mutant growth inhibition, active compounds read high
# Outline: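 Measured: inhibition of mgt1 yeast growth by compound, normalized to vehicle-treated cultures.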
# [5] = NCI Yeast Anticancer Drug Screen. Data for the rad50 strain (AID 155);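 further: 0% = growth of vehicle-only cultures of the same strain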; conditions: S. cerevisiae rad50 strain growth inhibition, active compounds read high
# Outline: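 Inhibition values express reduced yeast growth in compound-treated cultures relative to vehicle-treated controls.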
# [6] = NCI Yeast Anticancer Drug Screen. Data for the mec2-1 strain (AID 157); conditions: S. cerevisiae mec2-1 strain, active compounds read high
# Outline: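 Using mec2-1 yeast: add compound, measure growth, express inhibition versus vehicle-treated cultures.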
# [7] = NCI Yeast Anticancer Drug Screen. Data for the rad14 strain (AID 159);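 further: 0% = growth of vehicle-treated control cultures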; conditions: S. cerevisiae rad14 strain growth inhibition, active compounds read high
# Outline: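 A mutant yeast strain defective in DNA damage repair is treated with compound; inhibition of its growth is scored against untreated, vehicle-exposed cultures.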
# [8] = NCI Yeast Anticancer Drug Screen. Data for the sgs1 mgt1 strain (AID 161);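 further: 0% = growth of cultures given vehicle only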; conditions: S. cerevisiae sgs1 mgt1 strain, active compounds read high
# Outline: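 Compounds are added to genetically altered yeast, and growth is compared with cultures given vehicle alone to give percent inhibition.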
# [9] = NCI Yeast Anticancer Drug Screen. Data for the cln2 rad14 strain (AID 165);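 further: 0% = growth equal to vehicle treated cultures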; conditions: S. cerevisiae cln2 rad14 strain, active compounds read high
# Outline: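 Yeast strain cln2 rad14, bearing defects in cell cycle control and DNA repair, serves as the test system; values reflect growth inhibition compared with vehicle.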
# [10] = NCI Yeast Anticancer Drug Screen. Data for the bub3 strain (AID 167); conditions: S. cerevisiae bub3 mutant strain, active compounds read high
# Outline: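 Steps: expose the mutant yeast strain to compound; grow alongside vehicle-treated cultures; measure growth; express inhibition against the vehicle cultures.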
# [11] = NCI Yeast Anticancer Drug Screen. Data for the wt2 strain (AID 169);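 further: 0% = growth of vehicle-treated yeast cultures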; conditions: S. cerevisiae wt2 strain growth inhibition, active compounds read high
# Outline: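 Treated yeast vs. vehicle-treated yeast: growth inhibition determined.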
# [12] = NCI Yeast Anticancer Drug Screen. Data for the mlh1 strain (AID 171);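 further: 0% = growth of vehicle-treated control cultures of the same strain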; conditions: S. cerevisiae mlh1 strain growth inhibition, active compounds read high
# Outline: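 A yeast strain with a defined genetic lesion serves as the test organism. Cultures receive compound or vehicle, and growth is measured.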
# [13] = NCI Yeast Anticancer Drug Screen. Data for the sgs1 strain (AID 173);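 further: 0% = growth of vehicle-only control cultures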; conditions: S. cerevisiae sgs1 mutant, active compounds read high
# Outline: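 A genetically defined yeast mutant is incubated with the test compound, and its growth is compared to that of the same strain given vehicle.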
# [14] = NCI Yeast Anticancer Drug Screen. Data for the mlh1 rad18 strain (AID 175); conditions: S. cerevisiae mlh1 rad18 strain growth inhibition, active compounds read high
# Outline: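 Steps: expose repair-defective yeast to compound; measure growth; express inhibition against vehicle-treated controls.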
# [15] = NCI Yeast Anticancer Drug Screen. Data for the rad18 strain (AID 177); conditions: S. cerevisiae rad18 mutant growth inhibition, active compounds read high
# Outline: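 Measured value is growth inhibition of a yeast strain bearing a DNA repair alteration, referenced to vehicle-treated cells.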
# [16] = at 5.0 µM (retest, dose inferred, filed as 0.5)
# [17] = at 50.0 µM (retest, dose inferred, filed as 5.0)
compound,measurement,setting,value
O=C(O)Cc1cc(F)ccc1C(=O)O,growth inhibition,[1]; at 1.2 µM,3%
same,growth inhibition,[1]; at 3.7 µM,4%
same,growth inhibition,[1]; at 11.0 µM,7%
same,growth inhibition,[1]; at 33.0 µM,12%
same,growth inhibition,[1]; at 100.0 µM,28%
same,growth inhibition,[2]; at 1.2 µM,3%
same,growth inhibition,[2]; at 3.7 µM,7%
same,growth inhibition,[2]; at 11.0 µM,13%
same,growth inhibition,[2]; at 33.0 µM,16%
same,growth inhibition,[2]; at 100.0 µM,25%
same,growth inhibition,[3]; at 1.2 µM,-2%
same,growth inhibition,[3]; at 3.7 µM,-6%
same,growth inhibition,[3]; at 11.0 µM,-13%
same,growth inhibition,[3]; at 33.0 µM,-26%
same,growth inhibition,[3]; at 100.0 µM,-15%
same,growth inhibition,[4]; at 1.2 µM,-1%
same,growth inhibition,[4]; at 3.7 µM,3%
same,growth inhibition,[4]; at 11.0 µM,9%
same,growth inhibition,[4]; at 33.0 µM,28%
same,growth inhibition,[4]; at 100.0 µM,48%
same,growth inhibition,[5]; at 1.2 µM,3%
same,growth inhibition,[5]; at 3.7 µM,3%
same,growth inhibition,[5]; [16],-2%
same,growth inhibition,[5]; at 11.0 µM,6%
same,growth inhibition,[5]; at 33.0 µM,12%
same,growth inhibition,[5]; [17],45%
same,growth inhibition,[5]; at 50.0 µM,5.3%
same,growth inhibition,[5]; at 100.0 µM,29%
same,growth inhibition,[6]; at 1.2 µM,-1%
same,growth inhibition,[6]; at 3.7 µM,0%
same,growth inhibition,[6]; [16],1%
same,growth inhibition,[6]; at 11.0 µM,3%
same,growth inhibition,[6]; at 33.0 µM,11%
same,growth inhibition,[6]; [17],2%
same,growth inhibition,[6]; at 50.0 µM,29.9%
same,growth inhibition,[6]; at 100.0 µM,30%
same,growth inhibition,[7]; at 1.2 µM,0%
same,growth inhibition,[7]; at 3.7 µM,-2%
same,growth inhibition,[7]; at 11.0 µM,4%
same,growth inhibition,[7]; at 33.0 µM,14%
same,growth inhibition,[7]; at 100.0 µM,51%
same,growth inhibition,[8]; [16],-8%
same,growth inhibition,[8]; [17],65%
same,growth inhibition,[8]; at 50.0 µM,21.2%
same,growth inhibition,[9]; [16],-2%
same,growth inhibition,[9]; [17],5%
same,growth inhibition,[9]; at 50.0 µM,94.5% (active)
same,growth inhibition,[10]; at 1.2 µM,-1%
same,growth inhibition,[10]; at 3.7 µM,-2%
same,growth inhibition,[10]; [16],8%
same,growth inhibition,[10]; at 11.0 µM,1%
same,growth inhibition,[10]; at 33.0 µM,4%
same,growth inhibition,[10]; [17],66%
same,growth inhibition,[10]; at 50.0 µM,73.5% (active)
same,growth inhibition,[10]; at 100.0 µM,17%
same,growth inhibition,[11]; at 1.2 µM,2%
same,growth inhibition,[11]; at 3.7 µM,6%
same,growth inhibition,[11]; at 11.0 µM,13%
same,growth inhibition,[11]; at 33.0 µM,18%
same,growth inhibition,[11]; at 100.0 µM,42%
same,growth inhibition,[12]; at 1.2 µM,5%
same,growth inhibition,[12]; at 3.7 µM,2%
same,growth inhibition,[12]; at 11.0 µM,7%
same,growth inhibition,[12]; at 33.0 µM,15%
same,growth inhibition,[12]; at 100.0 µM,76% (active)
same,growth inhibition,[13]; at 1.2 µM,2%
same,growth inhibition,[13]; at 3.7 µM,7%
same,growth inhibition,[13]; at 11.0 µM,9%
same,growth inhibition,[13]; at 33.0 µM,21%
same,growth inhibition,[13]; at 100.0 µM,65%
same,growth inhibition,[14]; [16],-5%
same,growth inhibition,[14]; [17],75% (active)
same,growth inhibition,[14]; at 50.0 µM,38.3%
same,growth inhibition,[15]; at 1.2 µM,3%
same,growth inhibition,[15]; at 3.7 µM,1%
same,growth inhibition,[15]; at 11.0 µM,0%
same,growth inhibition,[15]; at 33.0 µM,12%
same,growth inhibition,[15]; at 100.0 µM,42%
CN(C)CCNc1ccc2ncnc3c2c1C(=O)c1ccccc1-3,growth inhibition,[1]; at 1.2 µM,95% (active)
same,growth inhibition,[1]; at 3.7 µM,94% (active)
same,growth inhibition,[1]; at 11.0 µM,96% (active)
same,growth inhibition,[1]; at 33.0 µM,97% (active)
same,growth inhibition,[1]; at 100.0 µM,96% (active)
same,growth inhibition,[2]; at 1.2 µM,7%
same,growth inhibition,[2]; at 3.7 µM,8%
same,growth inhibition,[2]; at 11.0 µM,15%
same,growth inhibition,[2]; at 33.0 µM,28%
same,growth inhibition,[2]; at 100.0 µM,34%
same,growth inhibition,[3]; at 1.2 µM,90% (active)
same,growth inhibition,[3]; at 3.7 µM,90% (active)
same,growth inhibition,[3]; at 11.0 µM,93% (active)
same,growth inhibition,[3]; at 33.0 µM,95% (active)
same,growth inhibition,[3]; at 100.0 µM,95% (active)
same,growth inhibition,[4]; at 1.2 µM,2%
same,growth inhibition,[4]; at 3.7 µM,6%
same,growth inhibition,[4]; at 11.0 µM,22%
same,growth inhibition,[4]; at 33.0 µM,25%
same,growth inhibition,[4]; at 100.0 µM,38%
same,growth inhibition,[5]; at 1.2 µM,94% (active)
same,growth inhibition,[5]; at 3.7 µM,95% (active)
same,growth inhibition,[5]; [16],84% (active)
same,growth inhibition,[5]; at 11.0 µM,96% (active)
same,growth inhibition,[5]; at 33.0 µM,96% (active)
same,growth inhibition,[5]; [17],97% (active)
same,growth inhibition,[5]; at 50.0 µM,76% (active)
same,growth inhibition,[5]; at 100.0 µM,96% (active)
same,growth inhibition,[6]; at 1.2 µM,22%
same,growth inhibition,[6]; at 3.7 µM,21%
same,growth inhibition,[6]; [16],15%
same,growth inhibition,[6]; at 11.0 µM,32%
same,growth inhibition,[6]; at 33.0 µM,45%
same,growth inhibition,[6]; [17],48%
same,growth inhibition,[6]; at 50.0 µM,68.6%
same,growth inhibition,[6]; at 100.0 µM,53%
same,growth inhibition,[7]; at 1.2 µM,16%
same,growth inhibition,[7]; at 3.7 µM,15%
same,growth inhibition,[7]; at 11.0 µM,20%
same,growth inhibition,[7]; at 33.0 µM,37%
same,growth inhibition,[7]; at 100.0 µM,44%
same,growth inhibition,[8]; [16],-21%
same,growth inhibition,[8]; [17],56%
same,growth inhibition,[8]; at 50.0 µM,77.4% (active)
same,growth inhibition,[9]; [16],2%
same,growth inhibition,[9]; [17],51%
same,growth inhibition,[9]; at 50.0 µM,66.9%
same,growth inhibition,[10]; at 1.2 µM,-8%
same,growth inhibition,[10]; at 3.7 µM,-2%
same,growth inhibition,[10]; [16],33%
same,growth inhibition,[10]; at 11.0 µM,11%
same,growth inhibition,[10]; at 33.0 µM,21%
same,growth inhibition,[10]; [17],31%
same,growth inhibition,[10]; at 50.0 µM,74.2% (active)
same,growth inhibition,[10]; at 100.0 µM,36%
same,growth inhibition,[11]; at 1.2 µM,8%
same,growth inhibition,[11]; at 3.7 µM,10%
same,growth inhibition,[11]; at 11.0 µM,20%
same,growth inhibition,[11]; at 33.0 µM,49%
same,growth inhibition,[11]; at 100.0 µM,56%
same,growth inhibition,[12]; at 1.2 µM,10%
same,growth inhibition,[12]; at 3.7 µM,14%
same,growth inhibition,[12]; at 11.0 µM,28%
same,growth inhibition,[12]; at 33.0 µM,41%
same,growth inhibition,[12]; at 100.0 µM,46%
same,growth inhibition,[13]; at 1.2 µM,9%
same,growth inhibition,[13]; at 3.7 µM,8%
same,growth inhibition,[13]; at 11.0 µM,24%
same,growth inhibition,[13]; at 33.0 µM,54%
same,growth inhibition,[13]; at 100.0 µM,61%
same,growth inhibition,[14]; [16],-13%
same,growth inhibition,[14]; [17],81% (active)
same,growth inhibition,[14]; at 50.0 µM,65.5%
same,growth inhibition,[15]; at 1.2 µM,11%
same,growth inhibition,[15]; at 3.7 µM,12%
same,growth inhibition,[15]; at 11.0 µM,25%
same,growth inhibition,[15]; at 33.0 µM,61%
same,growth inhibition,[15]; at 100.0 µM,75% (active)
